For 16 molecules, Potency results are on record in PubChem BioAssay (NCATS).

Results filed as inconclusive are left out. Entries that show only a call come without a potency. Activity calls are given as the source filed them. Calls follow the shape of the dose curve; as a rule, active = well fitted inhibition curve with a large enough effect; inconclusive = small, poorly fitted or top-dose-only effect; inactive = flat fitted curve, though single readings scatter.

Sequence of Calcium and integrin-binding protein 1 (Homo sapiens) (Q99828 whole entry, looked up): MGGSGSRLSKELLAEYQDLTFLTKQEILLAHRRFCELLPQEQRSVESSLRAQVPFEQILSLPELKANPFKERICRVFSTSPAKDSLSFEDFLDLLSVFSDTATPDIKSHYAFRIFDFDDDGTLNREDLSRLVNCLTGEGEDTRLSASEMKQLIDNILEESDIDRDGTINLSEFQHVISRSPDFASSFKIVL

This test deals with Calcium and integrin-binding protein 1 (Homo sapiens) (UniProt Q99828). As to the kind of experiment: Primary qHTS for Identification of Calcium Integrin Binding Protein 1 (CIB1) Competitor (AID 1508620).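 Also: GST tagged CIB1 binding a fluorescein labelled alphaIIb integrin peptide tracer; top concentration of the series differs between compounds.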 Particulars: CIB1-GST / FITC-alphaIIb peptide fluorescence polarization; series mostly up to 114 µM. In short, it runs like this:
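CIB1-GST (1 uM final) and compound incubated 15 min at room temperature before adding FITC-alphaIIb peptide tracer (100 nM final). Competition for binding read by fluorescence polarization (ex 480, em 540) after another 15 min at room temperature.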
In general terms: In qHTS, concentration-response curves come from the screen itself.
In the case of `O=C(Nc1ccc2ccccc2c1)Nc1nnc(-c2ccncc2)s1`, the Potency result is “inactive”. The result for `O=C(CN1C(=O)N/C(=C\c2cccn2-c2cccc(C(=O)O)c2)C1=O)Nc1cccc(Cl)c1` reads “inactive”. With `COc1cc(F)c(S(=O)(=O)N2CCCN(S(=O)(=O)c3ccc(NC(C)=O)cc3)CC2)c(F)c1`, the Potency result is “inactive”. Under `O=S(=O)(c1cccc(F)c1)N1CCN(S(=O)(=O)c2ccc3c(c2)OCCO3)CC1` stands “inactive”; under `COc1cccc(-c2ccc(=O)n(CC(=O)NCCc3ccccc3)n2)c1`, “inactive”; under `c1ccc(-c2nc(NCc3ccc(-c4cccnc4)cc3)c3ccccc3n2)cc1`, “inactive”.

With `c1nc(NCCC2CCCO2)c2cc(-c3ccc4c(c3)OCO4)ccc2n1` (stereo unspecified), the Potency entry is “inactive”. `O=C(Nc1cccc2c1cnn2-c1ccc(F)cc1)c1ccccn1`: the Potency entry was “inactive”. With `COc1ccc(-c2ccc3ncnc(NCc4cccs4)c3c2)cc1`, the Potency entry was “inactive”.

Turning to `COc1ccc(C2=Nn3c(nnc3-c3cc(OC)ccc3OC)SC2)c(OC)c1`, the Potency result was “inactive”.

With `O=[N+]([O-])c1ccccc1S(=O)(=O)N1CCN(S(=O)(=O)c2ccc3c(c2)OCCO3)CC1`, the Potency result is “inactive”. Take `FC(F)(F)c1cccc(-c2nc(NCc3ccc(-c4cccnc4)cc3)c3ccccc3n2)c1`: the Potency result is “inactive”. Turning to `Cc1cc(C)nc(NC(=S)N2CCN(c3cc(C(F)(F)F)nc(C)n3)CC2)c1`, the Potency entry was “inactive”. With `Cc1ccc(NC(=O)c2cnn3c(C)cc(C)nc23)cc1`, the Potency result was “inactive”. Turning to `O=C(O)c1cccc(-c2cccc(-c3nn4c(=O)cc(N5CCNCC5)nc4s3)c2)c1`, the Potency entry was “inactive”. With `COc1ccc(C2=Nn3c(nnc3-c3ccccc3OC)SC2)cc1OC`, the Potency result is “inactive”.
